Drawing on ChEMBL document CHEMBL3988442, “University of Dundee, Small-Polar-MMV Screening Library” (2021), this text covers Percent Effect for 39 compounds.

For one experiment, the system named is Trypanosoma cruzi. Put plainly: Trypanosoma cruzi phosphomannomutase and mannose-1-phosphate guanylyltransferase assay. In kind it is functional. Set-up: scale not given: direction of the effect not stated beside the values. As to conditions: 10 µM.
Regarding `CCn1nc(C(=O)N2CCCC(n3cncn3)C2)ccc1=O` (stereo not drawn), the Percent Effect is 6.76%.

Regarding `CNc1nc(C)c(C(=O)N2CCCCC2CN2CCCCCC2)s1` (stereo not drawn), the Percent Effect was 3.74%.

Take `CCOCC(=O)N1C[C@@H](O)[C@H](N(C)Cc2ccc(OC)cc2)C1`: the Percent Effect was -1.19%.

As to `c1cnc(NCc2ncn3c2CN(Cc2cccnc2)CCC3)nc1`, the Percent Effect was -2.15%.

Regarding `O=C1CCSCC(C(=O)N2CCOCC2)N1` (stereo not drawn), the Percent Effect was -2.74%.

On to `O=C(COCc1nc(-c2ccncc2)no1)N1CCCCCC1`, for which the Percent Effect was -35.1%.

Turning to `CCc1csc(C2CCCN(C(=O)c3cnn(CC)c3)C2)n1` (stereo not drawn), the Percent Effect was -1.46%.

`COc1ccc(CCC(=O)Nc2cccnc2N2CCCC2)cc1Br`: the Percent Effect is -5.57%.

As for `CC(=O)c1ccc(N2CCCC(CO)(CCOc3ccccc3)C2)nc1` (stereo not drawn), the Percent Effect worked out at 6.39%.

Consider `c1cncc(C2COC3(CCN(CC4CC4)CC3)C2)c1` (stereo not drawn), for which the Percent Effect is -1.17%.

Turning to `Cc1ccc2c(n1)N(CCn1cccn1)CCN(C(=O)NC1CC1)C2`, the Percent Effect amounted to 6.55%.

In the case of `Cc1cnn(C2CCCN(C(=O)c3cnc4ccccc4n3)C2)c1` (stereo not drawn), the Percent Effect was 1.04%.

As to `CCCc1cc(=O)n(CC(N)=O)c(-n2nc(C)cc2C)n1`, the Percent Effect stood at 2.46%.

In the case of `Cc1cc(C)n(C2CCCN(C(=O)c3cc(C4CC4)on3)C2)n1` (stereo not drawn), the Percent Effect was 4.41%.

`Cc1ccc(Nc2nccc(C3CCCN(CC(=O)N(C)C)C3)n2)nc1` (stereo not drawn): the Percent Effect amounted to 5.51%.

`CC(C)c1cccc(CSc2nnc(CN3CCCC3=O)o2)n1`: the Percent Effect was -0.0974%.

For the compound `N#Cc1ccc(OCCN2CCc3c(ncn3C3CC3)C2)cc1`, the Percent Effect is -1.31%.

`O=C(NCc1nncn1-c1ccccc1)C1CC(=O)N(CC2CC2)C1` (stereo not drawn): the Percent Effect was -3.3%.

Regarding `CCc1nccn1C1CCCN(C(=O)Cc2n[nH]c3ccccc23)C1` (stereo not drawn), the Percent Effect is -4.62%.

Regarding `CN(Cc1ccsc1)C(=O)c1cccc(NS(C)(=O)=O)c1`, the Percent Effect turned out to be 4.12%.

With `CNC(=O)CS(=O)(=O)Cc1coc(-c2ccc(OC)cc2)n1`, the Percent Effect was -1.35%.

Consider `CC(C)CS(=O)(=O)CC(=O)N(C)Cc1ccc(OC(F)F)cc1`, for which the Percent Effect was -1.74%.

For `CN(Cc1ccccn1)C1COC2(CCN(Cc3cccnc3)CC2)C1` (stereo not drawn), the Percent Effect was found to be 4.72%.

Turning to `COc1ccc(C2=C(C)C(N3CCc4ccccc4C3)=NS2(=O)=O)cc1`, the Percent Effect amounted to 3.45%.

Consider `Cn1c(C2CC2)nc2c1CCN(CC(=O)Nc1nncs1)C2`, for which the Percent Effect was -2.06%.

For `Cc1cccc(CN2CCN(Cc3ccccc3)CC(O)C2)n1` (stereo not drawn), the Percent Effect was -0.193%.

As for `CCn1cc(CN2CCCN(C(=O)C3=NN(C)C(=O)CC3)CC2)cn1`, the Percent Effect is -0.686%.

Take `O=C(CN1CCc2cncnc2C1)NCCOc1ccccc1`: the Percent Effect is -2.33%.

As to `Cc1ncsc1C(=O)N(C)CCc1ccncc1`, the Percent Effect is -0.564%.

On to `N#Cc1cccc(CS(=O)(=O)NCC(O)Cc2ccccc2)c1` (stereo not drawn), for which the Percent Effect was 0.682%.

With `Cc1ccc(-c2nc(CN3CCc4nn(C)c(=O)cc4C3)co2)cc1`, the Percent Effect is -2.74%.

`Cc1cc(C)n(CC2CCCN2CC(=O)N(C)C)n1` (stereo not drawn): the Percent Effect was -2.92%.

For the compound `CN(C)S(=O)(=O)N1CCC(Oc2ccc(C#N)cc2)CC1`, the Percent Effect is -6.12%.

Take `CC(C)c1cc(NC(=O)CN2CCc3cncnc3C2)on1`: the Percent Effect is 1.31%.

Regarding `CCc1nc(CN(Cc2cccs2)CC2CCCO2)no1` (stereo not drawn), the Percent Effect is -0.308%.

Take `CCCN1CC(C(=O)Nc2ccccn2)CC1=O` (stereo not drawn): the Percent Effect amounted to 4.83%.

Regarding `Cc1cnn(CCNCc2ccc(F)cc2Cl)c1`, the Percent Effect was -1.02%.

For the compound `O=C(c1ccn(-c2cccc(F)c2)n1)N1CCCC(n2cccn2)C1` (stereo not drawn), the Percent Effect stood at 5.78%.

Consider `N#Cc1ccnc(N2CCN(C(=O)Cc3ccc4c(c3)CCO4)CC2)c1`, for which the Percent Effect worked out at 5.83%.

In the next experiment the target is T1, Arginase-2, mitochondrial (Homo sapiens) (UniProt P78540).
T1 sequence (whole entry): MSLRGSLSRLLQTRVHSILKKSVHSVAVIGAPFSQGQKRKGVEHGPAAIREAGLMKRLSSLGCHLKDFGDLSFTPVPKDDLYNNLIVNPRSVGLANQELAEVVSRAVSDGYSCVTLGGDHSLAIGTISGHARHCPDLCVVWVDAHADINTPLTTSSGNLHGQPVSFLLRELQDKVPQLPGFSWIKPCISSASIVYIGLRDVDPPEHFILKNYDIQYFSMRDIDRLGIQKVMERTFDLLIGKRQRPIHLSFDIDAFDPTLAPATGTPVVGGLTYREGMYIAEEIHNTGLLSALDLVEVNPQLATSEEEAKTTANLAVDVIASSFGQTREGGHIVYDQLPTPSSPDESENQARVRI
The experiment is described as follows: in vitro enzyme assay to detect the production of urea directly proportional to the activity of Arginase II. Format: functional. Set-up: scale not given: in the data most compounds retested in dose-response had high values. The settings on record: 33.3 µM.
As for `CCn1nc(C(=O)N2CCCC(n3cncn3)C2)ccc1=O` (stereo not drawn), the Percent Effect is 2.74%.

Take `CNc1nc(C)c(C(=O)N2CCCCC2CN2CCCCCC2)s1` (stereo not drawn): the Percent Effect is -1.63%.

As for `CCOCC(=O)N1C[C@@H](O)[C@H](N(C)Cc2ccc(OC)cc2)C1`, the Percent Effect was determined as 0.232%.

Consider `c1cnc(NCc2ncn3c2CN(Cc2cccnc2)CCC3)nc1`, for which the Percent Effect was 1.25%.

`O=C1CCSCC(C(=O)N2CCOCC2)N1` (stereo not drawn): the Percent Effect was -0.455%.

Regarding `O=C(COCc1nc(-c2ccncc2)no1)N1CCCCCC1`, the Percent Effect is -55.2%.

For `CCc1csc(C2CCCN(C(=O)c3cnn(CC)c3)C2)n1` (stereo not drawn), the Percent Effect was found to be 3.55%.

As for `COc1ccc(CCC(=O)Nc2cccnc2N2CCCC2)cc1Br`, the Percent Effect came out at 2.81%.

Regarding `CC(=O)c1ccc(N2CCCC(CO)(CCOc3ccccc3)C2)nc1` (stereo not drawn), the Percent Effect was -22.1%.

Turning to `c1cncc(C2COC3(CCN(CC4CC4)CC3)C2)c1` (stereo not drawn), the Percent Effect is 4.58%.

Regarding `Cc1ccc2c(n1)N(CCn1cccn1)CCN(C(=O)NC1CC1)C2`, the Percent Effect is -1.24%.

As for `Cc1cnn(C2CCCN(C(=O)c3cnc4ccccc4n3)C2)c1` (stereo not drawn), the Percent Effect is -1.6%.

As for `CCCc1cc(=O)n(CC(N)=O)c(-n2nc(C)cc2C)n1`, the Percent Effect is -4.52%.

In the case of `Cc1cc(C)n(C2CCCN(C(=O)c3cc(C4CC4)on3)C2)n1` (stereo not drawn), the Percent Effect is -1.05%.

For `Cc1ccc(Nc2nccc(C3CCCN(CC(=O)N(C)C)C3)n2)nc1` (stereo not drawn), the Percent Effect was -6.76%.

`CC(C)c1cccc(CSc2nnc(CN3CCCC3=O)o2)n1`: the Percent Effect turned out to be 5.21%.

Regarding `N#Cc1ccc(OCCN2CCc3c(ncn3C3CC3)C2)cc1`, the Percent Effect was found to be 0%.

Regarding `O=C(NCc1nncn1-c1ccccc1)C1CC(=O)N(CC2CC2)C1` (stereo not drawn), the Percent Effect was 24.4%.

Regarding `CCc1nccn1C1CCCN(C(=O)Cc2n[nH]c3ccccc23)C1` (stereo not drawn), the Percent Effect was determined as 3.66%.

Take `CN(Cc1ccsc1)C(=O)c1cccc(NS(C)(=O)=O)c1`: the Percent Effect was -6.41%.

On to `CNC(=O)CS(=O)(=O)Cc1coc(-c2ccc(OC)cc2)n1`, for which the Percent Effect was -1.91%.

For the compound `CC(C)CS(=O)(=O)CC(=O)N(C)Cc1ccc(OC(F)F)cc1`, the Percent Effect turned out to be 0.476%.

Take `CN(Cc1ccccn1)C1COC2(CCN(Cc3cccnc3)CC2)C1` (stereo not drawn): the Percent Effect came to 49.2%.

For `COc1ccc(C2=C(C)C(N3CCc4ccccc4C3)=NS2(=O)=O)cc1`, the Percent Effect was 4.52%.

Regarding `Cn1c(C2CC2)nc2c1CCN(CC(=O)Nc1nncs1)C2`, the Percent Effect is -11.4%.

`Cc1cccc(CN2CCN(Cc3ccccc3)CC(O)C2)n1` (stereo not drawn): the Percent Effect was -1.43%.

Take `CCn1cc(CN2CCCN(C(=O)C3=NN(C)C(=O)CC3)CC2)cn1`: the Percent Effect came out at 6.11%.

As for `O=C(CN1CCc2cncnc2C1)NCCOc1ccccc1`, the Percent Effect was -12.9%.

As to `Cc1ncsc1C(=O)N(C)CCc1ccncc1`, the Percent Effect is 0%.

On to `N#Cc1cccc(CS(=O)(=O)NCC(O)Cc2ccccc2)c1` (stereo not drawn), for which the Percent Effect is -3.12%.

Turning to `Cc1ccc(-c2nc(CN3CCc4nn(C)c(=O)cc4C3)co2)cc1`, the Percent Effect was determined as 1.2%.

Consider `Cc1cc(C)n(CC2CCCN2CC(=O)N(C)C)n1` (stereo not drawn), for which the Percent Effect was -4.01%.

Take `CN(C)S(=O)(=O)N1CCC(Oc2ccc(C#N)cc2)CC1`: the Percent Effect is 1.77%.

Take `CC(C)c1cc(NC(=O)CN2CCc3cncnc3C2)on1`: the Percent Effect was -5.34%.

On to `CCc1nc(CN(Cc2cccs2)CC2CCCO2)no1` (stereo not drawn), for which the Percent Effect worked out at 2.37%.

Turning to `CCCN1CC(C(=O)Nc2ccccn2)CC1=O` (stereo not drawn), the Percent Effect turned out to be 12.4%.

Regarding `Cc1cnn(CCNCc2ccc(F)cc2Cl)c1`, the Percent Effect is 0.554%.

On to `O=C(c1ccn(-c2cccc(F)c2)n1)N1CCCC(n2cccn2)C1` (stereo not drawn), for which the Percent Effect is -1.05%.

Consider `N#Cc1ccnc(N2CCN(C(=O)Cc3ccc4c(c3)CCO4)CC2)c1`, for which the Percent Effect was 0%.
